Assay results published in article PMC5540273 (PLoS ONE, 2017).

tested on: MAP4K2; conditions: concentration: 1 μM, replicates: in singlicate; n = 1
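Note: KINOMEscan kinase panel screen.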

| Structure (SMILES) | %Inh [%] |
| --- | --- |
| Cl.Cl.NCC(NCc1ccc(-c2ccnc3[nH]ccc23)s1)c1ccccc1 (stereo not drawn) [GSK1321565] | 64 |
| Cl.NC(=O)c1cccc(Nc2nccc(Nc3ccc(Oc4c(Cl)cccc4Cl)c(Cl)c3)n2)c1 [GW659009] | 10 |
| O=C(Nc1ccccc1F)NC1CCN(c2ccnc(Nc3ccc(F)cc3)n2)CC1 [GSK1379800] | 0 |
| Cc1ccc(C(=O)N2CC[C@@H](O)C2)cc1-n1c(C)cc(OCc2ccc(F)cc2F)c(Br)c1=O | 0 |
| CN(C)S(=O)(=O)c1cc(-c2ccc3nccc(-c4cccc(S(N)(=O)=O)c4)c3c2)cnc1N [GSK1669921] | 13 |
| O=c1[nH]cc(-c2ccc(N3CCOCC3)cc2)c2sc(-c3cn[nH]c3)cc12 [GSK2276055] | 27 |
| CCCCc1nn2ncccc2c1-c1ccnc(Nc2ccc(N3CCN(C)CC3)cc2)n1 [GW684941] | 0 |
| O=C(Nc1cccc(-c2nn3ccccc3c2-c2ccnc(Nc3cccc(F)c3)n2)c1)c1c(F)ccc(F)c1Cl [GSK357952] | 0 |
| c1ccc(-c2n[nH]cc2Nc2ccnc3ccccc23)nc1 [GW694077] | 65 |
| COc1cc(Nc2nccc(-c3c(-c4cccc(NC(=O)c5c(F)cccc5F)c4)nn4ncccc34)n2)cc(OC)c1OC [GSK327238] | 12 |
| COc1cccc(C(=O)Nc2cccc(Oc3ccc4nc(NC(=O)C5CC5)cn4n3)c2)c1 | 0 |
| COCCOCCOc1cc2ncc3c4ccc(C#N)cc4[nH]c3c2cc1OC | 11 |
| Nc1ncc(-c2ccc3nccc(-c4ccncc4)c3c2)cc1S(=O)(=O)N1CCOCC1 [GSK1627798] | 0 |
| Cc1cccc(NC(=O)Nc2ccc(Oc3ncnc4ccn(C)c34)cc2)c1 | 0 |
| CN1CCN(Cc2cccc(-c3ccc4c(Nc5ccc(Oc6ccccc6)cc5)ccnc4c3)c2)CC1 [GW578342] | 0 |
| COc1cccc(C2=C(Nc3ccc(Cl)c(C(=O)O)c3)C(=O)NC2=O)c1 [SB-390769] | 100 |
| COc1ccc(Nc2nccc(NCCNC(=O)c3cc4ccccc4s3)n2)cc1 [GSK1379896] | 0 |
| COc1ccc(CNC(=O)NC2CCN(c3ccnc(Nc4ccc(F)cc4)n3)CC2)cc1 [GSK1379788] | 0 |
